Results filed as inconclusive are left out. The source holds several records for some structures; these can differ, active in one and inactive in another. Active and inactive are the calls of the source. The call rests on the fitted dose curve; in most records, active means well fitted curve in the direction sought with a large enough effect in the repeat runs; inconclusive means weak or mixed curves; inactive means no such curve, though single readings can be large; an effect the other way counts as inactive or inconclusive.
Potency means the concentration at half of the fitted maximal effect.

The nature of one assay: qHTS RealTime-Glo MT Cell Viability Assay in HepG2 cells - 40 hour (AID 1224870). Further: nearly all actives have a fitted effect of over 50% in size. The following applies: RealTime-Glo luminescence; series mostly up to 76.8 µM. The method in brief:
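Real-time viability: cells seeded at 600 per well together with NanoLuc and cell-permeant prosubstrate, compounds added after 5 h incubation. Luminescence tracked at 0, 8, 16, 24, 32 and 40 h of exposure.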
On the technique in general: In qHTS, concentration-response curves come from the screen itself.
With `C[n+]1ccn(Cc2ccccc2)c1`, the Potency entry was “inactive”. As for `O=C(Nc1cccc(C(F)(F)F)c1)c1cc(Br)cc(Br)c1O`, the Potency was 21.9 µM (active). Consider `CCCCCCCCCCCCCCCC[N+](C)(C)CCN(Cc1ccc(OC)cc1)c1ncccn1`, for which the Potency was 5.35 µM (active).

`CCCCN1C(=O)[C@@H]([C@H](O)C2CCCCC2)NC(=O)C12CCN(Cc1ccc(Oc3ccc(C(=O)O)cc3)cc1)CC2`: the Potency result is “inactive”. Still for that read-out and setting: the value for `Cc1[nH]cnc1C[C@H]1CCc2c(C)c3ccccc3n2C1=O` was 42.6 µM (active). As for `COc1cc(-c2nc(NC(=O)c3cc4cc(C)cc(C)c4n3CC(=O)O)sc2CCC2CCCCC2)c(OC)cc1Cl`, the Potency is 40 µM (active). Same read-out and setting: the value for `CCCC(=O)OC[C@@H](OC(=O)CCC)[C@@H](OC(=O)CCC)[C@H](Cn1c2nc(=O)[nH]c(=O)c-2nc2cc(C)c(C)cc21)OC(=O)CCC` was “inactive”; that for `Cc1cc(=O)oc2cc(N(C)C)ccc12` was “inactive”. Regarding `CCOC(=O)c1nc(C(Cl)(Cl)Cl)n(-c2ccc(Cl)cc2Cl)n1`, the Potency result is “inactive”. Regarding `O=C1c2c(O)ccc(Nc3ccc(CCO)cc3)c2C(=O)c2c([N+](=O)[O-])ccc(O)c21`, the Potency result is “inactive”.

Turning to `Clc1ccccc1C(c1ccccc1)(c1ccccc1)n1ccnc1`, the Potency is 24.5 µM (active) and inactive. For the molecule `OCCN1CCN(CC/C=C2/c3ccccc3Sc3ccc(C(F)(F)F)cc32)CC1`, the Potency is 15.1 µM (active).

For the molecule `CC[C@@]1(O)C(=O)OCc2c1cc1n(c2=O)Cc2cc3c(CN(C)C)c(O)ccc3nc2-1`, the Potency was 5.35 µM (active). On the same count and under the same terms, the value for `CCN(CC)CCCC(C)Nc1c2ccc(Cl)cc2nc2ccc(OC)cc12` (stereo not given) was 5.35 µM (active). Same read-out and setting: the value for `Nc1ccccc1O` was “inactive”; that for `Nc1ccc2c3c(cccc13)-c1ccccc1-2` was “inactive”; that for `OCCN(CCO)c1nc(N2CCCCC2)c2nc(N(CCO)CCO)nc(N3CCCCC3)c2n1` was “inactive”. As to `CC(C)(C)C1CCC(CC2=C(O)c3ccccc3C(=O)C2=O)CC1` (stereo not given), the Potency result is “inactive”. Turning to `C/C=C1/C(=O)C[C@H]2[C@@H]3CCC4=CC(=O)CC[C@]4(C)[C@H]3CC[C@]12C`, the Potency result is “inactive”.

With `ON=C1CCCC1`, the Potency entry is “inactive”. Same read-out and setting: the value for `C[C@@H](NCCCc1cccc(C(F)(F)F)c1)c1cccc2ccccc12` was 15.1 µM (active). Turning to `Nc1ccc2cc(S(=O)(=O)O)cc(O)c2c1N=Nc1ccccc1C(F)(F)F`, the Potency entry was “inactive”. The same measure, in the same setting: the value for `Cc1onc(-c2ccccc2Cl)c1C(=O)N[C@@H]1C(=O)N2[C@@H]1SC(C)(C)[C@@H]2C(=O)O` was “inactive”. `CCCCCCCCCCCCc1ccc(O)cc1`: the Potency was 54.9 µM (active).

As for `O=C(Oc1cccc2cccnc12)c1ccccc1`, the Potency was 5.35 µM (active).

Another assay can be described thus: A CellTox Green Cytotoxicity Assay to monitor cytotoxicity in HEK293 cells - 40 hour (AID 1224871). Further: nearly all actives have a fitted effect of over 45% in size. Particulars: CellTox Green fluorescence; series mostly up to 76.8 µM. The method in brief: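 HEK293 cells, 600/well, were preincubated 5 hours and then exposed to compounds at 37 C for up to 40 hours. A cell-impermeant cyanine dye staining dead-cell DNA was read by fluorescence at 0, 8, 16, 24, 32 and 40 h time points.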
Turning to `C[n+]1ccn(Cc2ccccc2)c1`, the Potency entry is “inactive”.

`CCCCCCCCCCCCCCCC[N+](C)(C)CCN(Cc1ccc(OC)cc1)c1ncccn1`: the Potency is 19 µM (active). Still for that read-out and setting: the value for `CNc1ccc(O)cc1` was 9.75 µM (active). On the same count and under the same terms, the value for `Oc1ccc(Cl)cc1Sc1cc(Cl)ccc1O` was 38.8 µM (active) and inactive. As to `CCCCN1C(=O)[C@@H]([C@H](O)C2CCCCC2)NC(=O)C12CCN(Cc1ccc(Oc3ccc(C(=O)O)cc3)cc1)CC2`, the Potency result is “inactive”. With `Cc1[nH]cnc1C[C@H]1CCc2c(C)c3ccccc3n2C1=O`, the Potency is 47.8 µM (active). Consider `CCCC(=O)OC[C@@H](OC(=O)CCC)[C@@H](OC(=O)CCC)[C@H](Cn1c2nc(=O)[nH]c(=O)c-2nc2cc(C)c(C)cc21)OC(=O)CCC`, for which the Potency was 21.3 µM (active). Still for that read-out and setting: the value for `Cc1cc(=O)oc2cc(N(C)C)ccc12` was “inactive”; that for `CCOC(=O)c1nc(C(Cl)(Cl)Cl)n(-c2ccc(Cl)cc2Cl)n1` was “inactive”; that for `O=C1c2c(O)ccc(Nc3ccc(CCO)cc3)c2C(=O)c2c([N+](=O)[O-])ccc(O)c21` was “inactive”.

Take `NC(=O)C1(N2CCCCC2)CCN(CCCN2c3ccccc3CCc3ccc(Cl)cc32)CC1`: the Potency was 26.8 µM (active). Regarding `CCCCc1oc2ccc(NS(C)(=O)=O)cc2c1C(=O)c1ccc(OCCCN(CCCC)CCCC)cc1`, the Potency is 19 µM (active). As to `Clc1ccccc1C(c1ccccc1)(c1ccccc1)n1ccnc1`, the Potency was 43.6 µM (active) and inactive.

Take `CC(C)(C)CC(C)(C)c1ccc(O)c(Cc2ccc(Cl)cc2Cl)c1`: the Potency was 23.9 µM (active).

Consider `OCCN1CCN(CC/C=C2/c3ccccc3Sc3ccc(C(F)(F)F)cc32)CC1`, for which the Potency is 26.8 µM (active). On to `CC[C@@]1(O)C(=O)OCc2c1cc1n(c2=O)Cc2cc3c(CN(C)C)c(O)ccc3nc2-1`, for which the Potency was 21.3 µM (active). For the molecule `CCN(CC)CCCC(C)Nc1c2ccc(Cl)cc2nc2ccc(OC)cc12` (stereo not given), the Potency was 6.01 µM (active). Regarding `COc1ccc(CN2CCN(C(c3ccc(F)cc3)c3ccc(F)cc3)CC2)c(OC)c1OC`, the Potency is 4.77 µM (active).

As to `NC(=NCCCCCCN=C(N)/N=C(\N)Nc1ccc(Cl)cc1)/N=C(\N)Nc1ccc(Cl)cc1`, the Potency was 15.8 µM (active) [middle of 4 runs].

In the case of `Nc1ccccc1O`, the Potency entry was “inactive”. As for `Nc1ccc2c3c(cccc13)-c1ccccc1-2`, the Potency is 39.3 µM (active).

Turning to `OCCN(CCO)c1nc(N2CCCCC2)c2nc(N(CCO)CCO)nc(N3CCCCC3)c2n1`, the Potency was 19 µM (active). On to `CC(C)(C)C1CCC(CC2=C(O)c3ccccc3C(=O)C2=O)CC1` (stereo not given), for which the Potency is 16.9 µM (active).

For `ON=C1CCCC1`, the Potency entry was “inactive”.

In the case of `C[C@@H](NCCCc1cccc(C(F)(F)F)c1)c1cccc2ccccc12`, the Potency was 23.9 µM (active).

In the case of `Nc1ccc2cc(S(=O)(=O)O)cc(O)c2c1N=Nc1ccccc1C(F)(F)F`, the Potency entry was “inactive”.

In the case of `Cc1onc(-c2ccccc2Cl)c1C(=O)N[C@@H]1C(=O)N2[C@@H]1SC(C)(C)[C@@H]2C(=O)O`, the Potency result was “inactive”.

On to `CS(=O)(=O)CCNCc1ccc(-c2ccc3ncnc(Nc4ccc(OCc5cccc(F)c5)c(Cl)c4)c3c2)o1`, for which the Potency entry was “inactive”. Regarding `CCN(CCC#N)c1ccc(N=Nc2c(Cl)cc([N+](=O)[O-])cc2Cl)cc1`, the Potency result is “inactive”. For the molecule `CCCCCCCCCCCCc1ccc(O)cc1`, the Potency is 49 µM (active).

Source of the values: PubChem BioAssay (Tox21).
